Inconclusive results are not listed. A structure can be active in one record and inactive in another. Calls of active or inactive are those of the source. The calls were made as follows, unless noted: active = hit-call score of the fitted dose curve at least 0.9, where 1 is the maximum; inactive = score below 0.9.
Experiments:
[1] = CCTE_Harrill_HTTr_Apoptosis_MCF7: CCTE's 6-hour Apoptosis Assessment for the High-Throughput Transcriptomics (HTTr) Platform, in MCF-7 cells cultured in DMEM + 10% fetal bovine serum, Harrill Lab (AID 2284011)
Outline: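 MCF-7 (DMEM + 10% FBS), 384-well; 8-pt dilution series, 6 h chemical exposure; caspase-3/7 activation via CellEvent Caspase 3/7 Green, HCI; bidirectional fit vs DMSO.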

[2] = CCTE_Harrill_HTTr_CellCount_MCF7: CCTE's Cell Proliferation Assessment for the High-Throughput Transcriptomics (HTTr) Platform, Harrill Lab (AID 2284012; active = hit-call score of the fitted dose curve at least 0.9, where 1 is the maximum;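 also: cells exposed to compound for six hours; intended direction is loss of nuclei count meaning fewer cells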)
Outline: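 Cell count from high-content imaging of Hoechst-labeled nuclei serves as viability/growth readout. Chemicals were applied to MCF-7 cells in eight concentrations for six hours, with fitting in both directions relative to DMSO.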

[3] = CCTE_Shafer_MEA_dev_per_burst_spike_percent: CCTE's Neural Network Formation Assay for Percent of Spikes in a Burst, Shafer Lab (AID 2284032);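 also: fitted as a decrease in burst spike percentage below DMSO baseline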
Outline: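 Value is trapezoidal AUC over recordings on days 5, 7, 9 and 12 of the well-mean fraction of spikes falling in single-electrode bursts; rat cortical cultures exposed continuously from plating, treatment renewed DIV 5 and 9, fitted downward against DMSO.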

[4] = biological target: Estrogen receptor (Homo sapiens) (UniProt P03372); experiment: CCTE_Deisenroth_AIME_384WELL_LUC_Active: CCTE's 384-well Estrogen Receptor Transactivation Assay with AIME metabolic competence (ERTA luciferase; metabolism positive), Deisenroth Lab (AID 2284030; active = hit-call score of the fitted dose curve at least 0.9, where 1 is the maximum)
Outline: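 AIME metabolism-positive mode: chemicals 0.002 - 200 uM, 2 h with alginate-bound PB/BNF-induced rat S9 → medium to VM7Luc4E2 ERTA, 24 h → luciferase. Positive fit vs 17beta-estradiol; n=4 typical.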

Chain of Estrogen receptor (Homo sapiens) (P03372 whole entry, looked up): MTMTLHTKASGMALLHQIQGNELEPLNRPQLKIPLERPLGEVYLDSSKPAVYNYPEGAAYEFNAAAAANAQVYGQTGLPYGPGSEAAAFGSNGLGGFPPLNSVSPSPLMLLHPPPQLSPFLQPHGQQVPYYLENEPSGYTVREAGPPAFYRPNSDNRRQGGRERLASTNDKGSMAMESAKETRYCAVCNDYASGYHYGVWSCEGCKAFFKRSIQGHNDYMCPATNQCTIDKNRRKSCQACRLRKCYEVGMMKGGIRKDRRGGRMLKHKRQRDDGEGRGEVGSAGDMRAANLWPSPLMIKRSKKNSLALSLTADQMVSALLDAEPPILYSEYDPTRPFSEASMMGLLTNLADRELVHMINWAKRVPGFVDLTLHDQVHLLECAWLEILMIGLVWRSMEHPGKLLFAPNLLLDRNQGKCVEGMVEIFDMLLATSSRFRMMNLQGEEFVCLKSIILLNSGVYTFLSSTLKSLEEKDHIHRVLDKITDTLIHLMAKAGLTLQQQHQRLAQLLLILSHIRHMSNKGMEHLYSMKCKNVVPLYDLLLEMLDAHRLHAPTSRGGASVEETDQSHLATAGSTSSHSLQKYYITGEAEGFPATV

Question: Which outcome [1] does the source give for `C=C(C)[C@H]1CC=C(C)CC1` here?
Answer: The outcome was “inactive”.

Question: And the outcome [2]?
Answer: Its outcome is “inactive”.

Question: Which outcome [1] does the source give for `O=C1c2cccc(O)c2C(=O)c2c(O)cc(CO)cc21` here?
Answer: Its outcome is “inactive”.

Question: And the outcome [2]?
Answer: The outcome was “inactive”.

Question: Which results are given for `CC/C=C\C/C=C\C/C=C\CCCCCCCC(=O)O`?
Answer: outcome [1]: inactive; outcome [2]: inactive

Question: With `c1c[nH]cn1` as the compound, how does the outcome [1] read?
Answer: The outcome was “inactive”.

Question: And the outcome [2]?
Answer: Its outcome is “inactive”.

Question: With `CCN(Cc1cccc(S(=O)(=O)O)c1)c1ccc(C(=C2C=CC(=[N+](CC)Cc3cccc(S(=O)(=O)[O-])c3)C=C2)c2ccccc2)cc1` as the compound, how does the outcome [1] read?
Answer: Its outcome is “inactive”.

Question: And the outcome [2]?
Answer: Its outcome is “inactive”.

Question: Which outcome [1] does the source give for `C[C@]12CCC(=O)C=C1CC[C@@H]1[C@@H]2C(=O)C[C@@]2(C)[C@H]1CC[C@]2(O)C(=O)CO` here?
Answer: The outcome was “inactive”.

Question: And the outcome [2]?
Answer: The outcome was “inactive”.

Question: For `Oc1ccc(Cl)cc1Cc1cc(Cl)ccc1O`, which outcome [1] is on record?
Answer: Its outcome is “inactive”.

Question: With `[Cl][Nd]([Cl])[Cl]` as the compound, how does the outcome [1] read?
Answer: Its outcome is “inactive”.

Question: For `O=C1C=CC(=O)O1`, which outcome [1] is on record?
Answer: Its outcome is “inactive”.

Question: For `C[C@]12C=CC(=O)C=C1CC[C@@H]1[C@@H]2[C@@H](O)C[C@@]2(C)[C@H]1CC[C@]2(O)C(=O)CO`, which outcome [1] is on record?
Answer: Its outcome is “inactive”.

Question: What about the outcome [2] of the same compound?
Answer: Its outcome is “inactive”.

Question: With `CC1(C)O[C@@H]2C[C@H]3[C@@H]4C[C@H](F)C5=CC(=O)C=C[C@]5(C)[C@@]4(F)[C@@H](O)C[C@]3(C)[C@]2(C(=O)CO)O1` as the compound, how does the outcome [1] read?
Answer: Its outcome is “inactive”.

Question: And the outcome [2]?
Answer: Its outcome is “inactive”.

Question: For `O=C(O)c1ccccc1Nc1cccc(C(F)(F)F)c1`, which outcome [1] is on record?
Answer: Its outcome is “inactive”.

Question: With `Cc1ccccc1C` as the compound, how does the outcome [1] read?
Answer: The outcome was “inactive”.

Question: Which results are given for `Nc1ccc(N=Nc2ccccc2)c(N)n1`?
Answer: outcome [1]: inactive; outcome [2]: inactive

Question: Which outcome [1] does the source give for `O=C(O)CCCC[C@@H]1SC[C@@H]2NC(=O)N[C@@H]21` here?
Answer: The outcome was “inactive”.

Question: What about the outcome [2] of the same compound?
Answer: The outcome was “inactive”.

Question: Which outcome [1] does the source give for `CCCOC(=O)CCCCC(=O)OCCC` here?
Answer: The outcome was “inactive”.

Question: What about the outcome [2] of the same compound?
Answer: Its outcome is “inactive”.

Question: For `COc1ccc(C(Cl)=C(c2ccc(OC)cc2)c2ccc(OC)cc2)cc1`, which outcome [1] is on record?
Answer: Its outcome is “inactive”.

Question: Which outcome [1] does the source give for `CC1(C)[C@H]2CC[C@]1(C)C(=O)C2` here?
Answer: The outcome was “inactive”.

Question: What about the outcome [2] of the same compound?
Answer: Its outcome is “inactive”.

Question: Which outcome [1] does the source give for `O=C1CCCCCCCCCCC(=O)OCCO1` here?
Answer: Its outcome is “inactive”.

Question: With `CCCCCCCCCCCCCCCC(=O)OCC` as the compound, how does the outcome [1] read?
Answer: The outcome was “inactive”.

Question: And the outcome [2]?
Answer: Its outcome is “inactive”.

Question: With `Cc1cnc(NC(=O)C2=C(O)c3ccccc3S(=O)(=O)N2C)s1` as the compound, how does the outcome [1] read?
Answer: The outcome was “inactive”.

Question: With `Cn1c([N+](=O)[O-])cnc1COC(N)=O` as the compound, how does the outcome [1] read?
Answer: Its outcome is “inactive”.

Question: With `C#CC1(O)CC[C@H]2[C@@H]3CCC4=CCCC[C@@H]4[C@H]3CC[C@@]21C` (stereo not given in full) as the compound, how does the outcome [1] read?
Answer: The outcome was “inactive”.

Question: With `CN(C)c1ccc(N=Nc2ccccc2C(=O)O)cc1` as the compound, how does the outcome [1] read?
Answer: Its outcome is “inactive”.

Question: And the outcome [2]?
Answer: The outcome was “inactive”.

Question: Which results are given for `CCCCOCCOC(=O)COc1nc(Cl)c(Cl)cc1Cl`?
Answer: outcome [1]: inactive; outcome [2]: inactive

Question: Which AC50 [1] does the source give for `CN(C)c1ccc(C(=N)c2ccc(N(C)C)cc2)cc1` here?
Answer: Its AC50 is 40.5 µM (active).

Question: What about the outcome [1] of the same compound?
Answer: The outcome was “inactive”.

Question: What about the outcome [2] of the same compound?
Answer: The outcome was “inactive”.

Question: What about the AC50 [3] of the same compound?
Answer: Its AC50 is 1.92 µM (active).

Question: With `O=C(/C=C/C=C/c1ccc2c(c1)OCO2)N1CCCCC1` as the compound, how does the outcome [1] read?
Answer: Its outcome is “inactive”.

Question: Which outcome [1] does the source give for `O=C(Nc1cccc(C(F)(F)F)c1)c1cc(Br)cc(Br)c1O` here?
Answer: The outcome was “inactive”.

Question: And the outcome [2]?
Answer: Its outcome is “inactive”.

Question: With `Cc1c(C)c([N+](=O)[O-])c(C(C)(C)C)c([N+](=O)[O-])c1C` as the compound, how does the outcome [1] read?
Answer: Its outcome is “inactive”.

Question: For `O=c1[nH]nc(-c2ccc([N+](=O)[O-])o2)o1`, which outcome [1] is on record?
Answer: Its outcome is “inactive”.

Question: With `CCCNC(=O)NS(=O)(=O)c1ccc(Cl)cc1` as the compound, how does the outcome [1] read?
Answer: The outcome was “inactive”.

Question: Which outcome [1] does the source give for `O=Cc1ccc(CO)o1` here?
Answer: The outcome was “inactive”.

Question: What does the source list for `CCC(=O)Oc1ccc(/C(CC)=C(\CC)c2ccc(OC(=O)CC)cc2)cc1`?
Answer: outcome [1]: inactive; outcome [2]: inactive

Question: Which outcome [1] does the source give for `Cc1cc(=O)n(-c2ccccc2)n1C` here?
Answer: The outcome was “inactive”.

Question: With `Cc1cccc(N(C)C(=S)Oc2ccc3ccccc3c2)c1` as the compound, how does the outcome [1] read?
Answer: Its outcome is “inactive”.

Question: For `Cc1oncc1C(=O)Nc1ccc(C(F)(F)F)cc1`, which outcome [1] is on record?
Answer: The outcome was “inactive”.

Question: And the outcome [2]?
Answer: The outcome was “inactive”.

Question: What does the source list for `CCCCCCCC/C=C\CCCCCCCC(=O)O`?
Answer: outcome [1]: inactive; outcome [2]: inactive

Question: Which outcome [1] does the source give for `O=C1CCCC1` here?
Answer: Its outcome is “inactive”.

Question: What about the outcome [4] of the same compound?
Answer: Its outcome is “inactive”.

Question: For `CCCCCCC(O)CO` (stereo not given), which outcome [1] is on record?
Answer: Its outcome is “inactive”.

Question: And the outcome [2]?
Answer: The outcome was “inactive”.

Question: For `CCOC(=O)N1CCC(=C2c3ccc(Cl)cc3CCc3cccnc32)CC1`, which outcome [1] is on record?
Answer: Its outcome is “inactive”.

Question: What about the outcome [2] of the same compound?
Answer: Its outcome is “inactive”.

Reference: PubChem BioAssay (EPA / NIEHS)
